AMA1 RON2 block – AMA1-RON2 (P. falciparum) interaction inhibition; 0.2% of 360,000 active; AlphaScreen AMA1-biotinylated RON2 peptide binding; Potency, µM (titrated, usually from 58.2 µM), usual class: inhibitors; note: nearly all actives have a fitted effect of over 45% in size
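AMA1 (3D7) with his tag at 25 nM final met compounds first, then biotinylated RON2 peptide at 25 nM; detection used donor plus acceptor beads, 10 µg/mL apiece, read by AlphaScreen after 30 min at room temperature.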
Pf growth 48h – inhibits P. falciparum growth in the first generation, 48 h. 5.9% of 310,000 active. P. falciparum luciferase growth in erythrocytes, 48 h. Potency, µM (titrated, usually from 28.7 µM), hits mostly inhibitors
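Growth was read as firefly luciferase luminescence after a 48 h, 37 C, 5% CO2 exposure of compounds to reporter-bearing P. falciparum cultures (0.1% parasitemia, 2% hematocrit final) in Albumax-supplemented RPMI 1640.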
Cycloheximide cs – affects cycloheximide protein synthesis inhibition readout, counter-screen; 12% of 300,000 active; cell reporter, cycloheximide protein synthesis inhibition counterscreen; max response, %; AID 2314; in the data active = max response mostly above about 13%, no sharp cut-off; inactive = mostly below about 14%; note: read at 38.3 µM for the half of the compounds with a filed dose
Shiga toxin inh – blocks Shiga toxin action in Vero cells. Vero cells, Shiga toxin protein synthesis inhibition reporter. inhibition, % at 38.7 µM. 9.2% of 290,000 active; in the data active = inhibition mostly above about 28%, no sharp cut-off; inactive = mostly below about 43%
Pf growth 96h – inhibits malaria parasite growth, 96 h. P. falciparum luciferase reporter growth, 96 h. Potency, µM (highest dose often 28.7 µM), actives largely listed as inhibitors. 6.9% of 320,000 active. AID 504834
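Parasite growth measured via integrated firefly luciferase reporter in P. falciparum. Infected erythrocytes at 2% hematocrit, 0.05% parasitemia final were treated 96 hours at 37 C under 5% CO2, and luminescence was read.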
HCV inh – inhibitors of hepatitis C virus infection | Huh7.5.1 HCVcc-Cre infection, luciferase reporter, 44 h | Potency, µM (top dose mostly 41.8 µM), usual class: inhibitors | 3.4% of 340,000 active | AID 651820
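Reporter virus HCVcc-Cre (~0.5 moi) infects cells exposed to compound; seeding density 1,000 cells/well with 4 h settling beforehand. Luminescence, 15 sec read, taken 44 h post-infection following a 15 min RT substrate incubation.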
A number is an active result; - = inactive; ? = inconclusive; . = no result given; ! = a repeat was not active; [ ] = another dose, or the depositor's remark. This is a sample that favours compounds with a hit; in the whole collection about 21% have one here. Unless noted, calls come from the whole dose curve; as a rule, active = well fitted curve in the direction sought with a large enough effect; inconclusive = small, poorly fitted or top-dose-only effect, or another doubt; inactive = no such curve, though single readings can be large; an effect the other way counts as inactive or inconclusive.

SMILES	AMA1 RON2 block	Pf growth 48h	Cycloheximide cs	Shiga toxin inh	Pf growth 96h	HCV inh
CCN1C(=O)N(CC)C(=O)C2(Cc3ccccc3N3CCN(c4ccccc4)CC32)C1=O (centres undefined)	-	?	36	70	?	-
C=CCn1c(SCC(=O)c2ccc(O)c(O)c2)nnc1-c1cccc(OC)c1	-	?	.	.	?	?
COc1cc(S(=O)(=O)N2CCOCC2)ccc1NC(=O)COC(=O)CC12CC3CC(CC(C3)C1)C2	-	.	-	-	8.3µM	?
CCn1cc(/C=N/N=C2\CCC3C4CCc5cc(O)ccc5C4CC[C@]23C)c(C)n1 (some centres undefined)	-	.	-	-	1.7µM	-
Cc1ccc(/C=N/NC(=O)NC2CCCCC2)o1	-	-	21	41	-	-
Cc1ccc(-c2cc(C(=O)N(C)Cc3cnn(C)c3C)c3cc(Br)ccc3n2)cc1	-	9.28µM	-	-	?	?
COc1ccc2cc(C(=O)C3CCCN(C(=O)CCc4ccccn4)C3)ccc2c1 (centres undefined)	-	?	23.7	31.3	-	-
CCc1cccc2c(C(=O)CSc3nnc(C4CC4)o3)c[nH]c12	-	-	.	.	-	5.6µM
CCOc1ccc(CC(=O)N2CCN=C2SC)cc1	-	-	-	-	-	-
O=C(NCCc1cccc(Cl)c1)c1cccnc1	-	-	57.0	142.5	-	-
COc1cccc(CNS(=O)(=O)c2c(C)[nH]c(C)c2C(=O)N2CCCCC2)c1	-	-	-	-	-	-
CCCCC(CC)CNC(=O)c1cccs1 (centres undefined)	-	5.2µM	-	-	4.7µM	-
COC(=O)c1nn(-c2ccccc2)c(=O)cc1O	-	-	-	-	-	-
Cc1cccc(NC(=O)c2nc[nH]c2C(=O)N[C@@H](Cc2ccccc2)C(=O)OC(C)(C)C)c1	-	?	-	-	12µM	?
N#CC1=C(N)C(C#N)(C#N)C(c2cccnc2)C2CCCC=C12 (centres undefined)	.	-	-	-	-	.
Cc1cnc(C(=O)Nc2nc(-c3ccccc3)cs2)cn1	-	-	-	-	?	-
COc1ccccc1-n1cc(-c2ccccc2)c2c(=S)nc[nH]c21	-	13.1µM	-	-	?	-
O=C(NCc1ccco1)Nc1ccc(Br)cc1Cl	-	-	48	87	-	?
COc1ccccc1C(=O)NC(=S)Nc1ccc(N2CCCC2)cc1	-	-	-	-	-	-
C=C1C(=O)OC2C1CCC(C)C1(O)C=CC(=O)C21C (centres undefined)	-	.	.	.	.	8.91µM
O=C(c1ccc(Cn2c(=S)[nH]c3ccccc3c2=O)cc1)N1CCN(c2ccccn2)CC1	-	?	-	-	?	11.2µM
CC(C)[C@H](Nc1nc(-c2ccccc2)nc2c1oc1ccccc12)C(=O)O	-	?	-	-	-	-
CCN(C)C1CN(Cc2cn(Cc3cc(C)cc(C)c3)nn2)S(=O)(=O)C1 (centres undefined)	-	.	.	.	.	.
O=C(NCc1cccnc1)c1csc([C@@H]2O[C@H](CO)[C@H](O)[C@H](O)[C@H]2O)n1	-	.	.	.	.	.
CCOc1ccc2ccccc2c1/C=N/NC(=O)CNC(=O)c1ccccc1F	-	-	-	-	-	?
SMILES	AMA1 RON2 block	Pf growth 48h	Cycloheximide cs	Shiga toxin inh	Pf growth 96h	HCV inh
Cc1oc(-c2cc(F)ccc2F)nc1CN(C)Cc1ccc2nccnc2c1	-	?	-	-	2.94µM	?
Cc1ccc(NC(=O)C2CC2c2ccccc2)c([N+](=O)[O-])c1 (centres undefined)	-	-	35.4	33.9	?	?
O=C(Nc1ccc(-c2nc3ccccc3[nH]2)cc1)c1ccco1	-	-	42.7	108.9	-	?
Cc1cn([C@H]2C[C@H](O)[C@@H](/C=C/C(=O)NCc3ccc4c(c3)OCO4)O2)c(=O)[nH]c1=O	-	.	.	.	.	.
O=C(Cn1nc(Cc2ccncc2)c2ccccc2c1=O)N1CCc2ccccc2C1	-	-	-	-	-	?
CN(C)C(=O)CSc1nnc(CCN)o1	-	-	-	-	-	-
Cc1ccc(-c2cc(C(=O)NCc3cnn(C)c3C)c3cc(Br)ccc3n2)cc1	-	-	-	-	?	?
Cc1c(C)n2c(SCC(=O)N3CCCCC3)nnc2[nH]c1=O	-	-	.	.	?	-[8.37 µM]
CCOC(=O)c1c(C)[nH]c(C(=O)COC(=O)CNC(=O)c2ccccc2Cl)c1C	-	-	56	109	-	?

Source: PubChem (National Center for Advancing Translational Sciences (NCATS))
